Structures are written as SMILES. About 83,000 compounds went through this panel and 20% of them were active in at least one assay; those are over-represented in the sample as a whole.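 Method: cells in 96-well plates; compound added at one concentration; 48 h incubation; percent growth measured; values under 10 scored active.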 A number with no mark means an inactive call. Activity calls are given as the source filed them.

The test system of the assay is CCRF-CEM leukemia. The assay is described as follows: NCI-60 one-dose screen, 48 h (100 = growth as untreated, 0 = no growth, -100 = all killed). Particulars: 10 µM unless noted. How it is done: Growth inhibition of the CCRF-CEM human tumor cell line is measured as a screen for anti-cancer activity. Cells are grown in 96 well plates and exposed to the test compound for 48 hours. Compounds are tested at a single concentration, which is 10^-5 M for most compounds. The reported endpoint is percent growth (GI% or GIPRCNT), where numbers from 0 - 100% represent growth inhibition, and numbers from -100% - 0 represent cell death. For example, a value of 40 represents 60% growth inhibition. A value of 0 means no net growth occurred over the course of the experiment. A value of -40 indicates 40% of cells at the beginning of the experiment died by the end of the experiment. A value of -100 means all cells are dead at the end of the experiment.
NCI-60 Human Tumor Cell Lines Screen was performed using the standard one-dose NCI protocol, which is described in more detail at https://dtp.cancer.gov/discovery_development/nci-60/default.htm.
Compounds with GIPRCNT values below 10 were considered active. Activity score was based on GIPRCNT using the following formula: […]
Score is 0 for GIPRCNT values of 100 or above, 50 for GIPRCNT values of 0, and 100 for GIPRCNT values of -100.
Regarding `NS(=O)(=O)c1cn(-c2ncnc3nc[nH]c23)ccc1=O`, the growth was 94.1%.

For the molecule `CN(C)S(=O)(=O)n1cnc([C@@H]2[C@@H]3C(=O)OC[C@@H]3C[C@]23N=CN(Cc2ccccc2)C3=O)c1`, the growth is 125%. As for `O=C1CCC(N2C(=O)c3cccc(NCCCC4CCN(CCNC(=O)c5cc6c(o5)C(=O)c5ccccc5C6=O)CC4)c3C2=O)C(=O)N1` (stereo not given), the growth was 21%. The result for `COc1ccc(/C(C)=C(\c2ccc(Cl)cc2)c2ccc(OCCCN(C)C)cc2)cc1F` reads 48.2%; that for `O=c1[nH]c(=O)n(C2CC(O)C(CO)O2)cc1CO` (stereo not given), 79.8%; that for `CC1=NN(c2cccc(Cl)c2)C(=O)/C1=C\c1cn(CC(O)CN2CCCCC2)c2ccccc12` (stereo not given), 41.9%. The result for `CC(C)CCC[C@@H](C)[C@H]1CCC2C3=CCC4C(=O)C=CC(=O)C4C3CC[C@@]21C` (stereo not given in full) reads 17%; that for `Cn1cc(-c2ccc3ncc(-c4ccc(CC(=O)Nc5cc(C(C)(C)C)nn5C)cc4)cc3c2)cn1`, -15.4% [30 µM] (active); that for `NC(N)=N/N=C/c1ccc(Br)cc1`, 32.6%.

For the molecule `CCOC(=O)c1c(C)[nH]c(C(=O)CCC(=O)OC)c1C`, the growth was 92.8%.

Regarding `O=C1C2=C(CCN(Cc3ccccc3)C2)N2CCN=C2N1Cc1ccc(F)cc1F`, the growth was 56.7%.

As to `C[N+](C)(C)CCOC(OCC[N+](C)(C)C)(c1ccccc1)c1ccccc1`, the growth is 105%. On to `CNC(=O)NCC1OC(n2cnc3c(NC(=O)Nc4ccccc4)ncnc32)C2OC(C)(C)OC12` (stereo not given), for which the growth was 95.4%. Turning to `CCNCCNc1cc(-c2ccc(C#N)cc2)c(C#N)c2nc3ccccc3n12`, the growth was 27.5%. The result for `CN(C)CCC(O)(Cc1ccccc1)c1ccccc1` (stereo not given) reads 112%; that for `CC(C)OC(=O)OCOP(=O)(OCOC(=O)OC(C)C)C1CCCN(O)C1=O` (stereo not given), 10%. Consider `COc1ccc(-c2nnc(SCC(=O)NC3=NN=C(c4ccccc4)CS3)o2)cc1`, for which the growth was 90.8%. As for `CCCNCC(=O)Nc1ccc(C(=O)OC(C)(C)CC)cc1`, the growth was 104%. The figure for `C[C@@H]1C(=O)N(C[C@H](Cc2ccccc2)NC(=O)OCc2ccccc2)[C@]1(Cc1ccccc1)C(=O)OC(C)(C)C` is 72.2%. The result for `Cn1cc(-c2ccc3nc(-c4ccc(CC(=O)Nc5cc(C(C)(C)C)no5)cc4)cnc3c2)cn1` reads 45.9% [30 µM]; that for `CN(C)c1ccc(C#Cc2c(F)cccc2Cl)cc1`, 88.6%.

Turning to `O=C1C=CC(=Nc2cc(Br)c(O)c(Br)c2)C=C1`, the growth is 7.46% (active). The result for `COc1ccc(/C=N/NC(=O)Cn2c(-c3ccc(S(C)(=O)=O)cc3)nc3cc(Cl)ccc32)cc1` reads 1.56% (active); that for `Cn1ccc(Cc2cnc(N)s2)n1`, 100%. The result for `N#Cc1c(N)nc2c(nnn2-c2cccc(Br)c2)c1N` reads 97.9%. The result for `Cc1ccc(Nc2ccc(Nc3ccc(C)cc3S(=O)(=O)O)c3c2C(=O)c2ccccc2C3=O)c(S(=O)(=O)O)c1` reads 95.6%; that for `O=C1C2=C(CCN(Cc3ccccc3)C2)N2CCN=C2N1Cc1ccc(C(F)(F)F)cc1`, 52.6%.

Consider `CC(C)n1nc(C#Cc2cccc3cc(-c4cccc(C(F)(F)F)c4)ncc23)c2c(N)ncnc21`, for which the growth is 39.5%. For `OC(CBr)c1ccnc2ccccc12` (stereo not given), the growth was 76.8%. In the case of `Clc1ccc(-c2cn(-c3ccccc3)c(-c3ccccc3)n2)cc1`, the growth was -3.48% (active). With `COc1ccc(-c2nc3ccccn3c2/C=C/C(=O)c2cc(OC)c(OC)c(OC)c2)cc1`, the growth was 41.7%.

In the case of `CCOC(=O)c1nnn(-c2ccccc2)c1C1=CN(C)CCC1`, the growth is 109%. The result for `Cc1nc(Nc2ccc(NC(=S)Nc3ccccc3)cc2)nc2nc(Nc3cccc(Cl)c3)[nH]c(=O)c12` reads 81.2%; that for `Cc1ccc(O)c(C(=O)c2ccccc2Cl)c1`, 115%. In the case of `C=C(C=O)C1CCC2(C(=O)O)CCC3(C)C(CCC4C5(C)CCC(O)C(C)(C)C5CCC43C)C12` (stereo not given), the growth was 6.48% (active).

Take `CCCCCOC(=O)c1cccc(NC(=O)CN(CC)CC)c1`: the growth was 78.6%. Turning to `CC(C)N(CCOC(=O)Nc1ccccc1Cl)C(C)C`, the growth is 83.7%. In the case of `Cc1csc(NC(=O)c2sc3nc(-c4cccs4)ccc3c2N)n1`, the growth was 70.3%. As to `C=C1C(=O)O[C@H]2[C@H]1CC/C(COC(=O)NCc1ccc(Cn3c(=O)sn(CCCCl)c3=O)cc1)=C\CC[C@@]1(C)O[C@@H]21`, the growth was -38% (active). In the case of `COc1cc(/C=C/c2nc(Nc3ccc(S(=O)(=O)Nc4cc(C)on4)cc3)c3ccccc3n2)ccc1O`, the growth is 55.9%.

Values taken from PubChem BioAssay (NCI).
